# Values without a mark were called inactive. A call without a number means that no potency is given here. The source made the active and inactive calls. Calls follow the shape of the dose curve; as a rule, active = well fitted curve in the direction sought with a large enough effect; inconclusive = small, poorly fitted or top-dose-only effect, or another doubt; inactive = no such curve, though single readings can be large; an effect the other way counts as inactive or inconclusive.
# Target: Cytochrome P450 3A4 (Homo sapiens) (UniProt P08684)
# Assay: qHTS Assay for Activators of Cytochrome P450 3A4 (AID 885); also: nearly all actives have a fitted effect of over 65% in size
# Conditions: recombinant CYP3A4, Luciferin-PPXE luminescence, 60 min; series mostly up to 57.1 µM
# Procedure, shortened: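 Steps: enzyme/substrate mix dispensed; compound added, 10 min RT; NADPH regeneration solution added, 60 min RT; luciferin detection buffer stops reaction; 20 min later luminescence measured.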
# Cytochrome P450 3A4 (Homo sapiens), sequence (P08684 whole entry, looked up): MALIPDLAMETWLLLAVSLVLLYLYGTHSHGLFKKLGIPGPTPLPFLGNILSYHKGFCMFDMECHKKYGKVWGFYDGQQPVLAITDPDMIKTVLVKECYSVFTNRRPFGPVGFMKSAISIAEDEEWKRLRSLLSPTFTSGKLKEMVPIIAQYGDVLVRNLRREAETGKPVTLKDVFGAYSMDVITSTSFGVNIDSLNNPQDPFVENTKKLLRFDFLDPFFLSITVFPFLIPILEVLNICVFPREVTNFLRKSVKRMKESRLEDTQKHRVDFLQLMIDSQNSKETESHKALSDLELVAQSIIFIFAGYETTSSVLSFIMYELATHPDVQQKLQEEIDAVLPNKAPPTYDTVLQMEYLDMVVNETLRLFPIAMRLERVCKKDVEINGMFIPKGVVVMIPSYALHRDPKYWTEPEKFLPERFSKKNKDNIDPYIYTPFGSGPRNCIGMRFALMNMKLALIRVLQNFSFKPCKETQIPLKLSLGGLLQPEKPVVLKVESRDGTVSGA
Structure (SMILES),"activity change, positive = activation",Potency
CO/N=C1/c2cc(OC)ccc2O[C@@H](c2cccc(OC)c2)[C@H]1O,-52.8% [at 11.4 µM],–
O=C1[C@H]2O[C@@H]2[C@@H](O)[C@H]2[C@H]1CCn1c(=O)n(Cc3cc4c(cc3Cl)OCO4)c(=O)n12,-36.7% [at 11.4 µM],–
COC(=O)C/C=C\[C@@H](C)[C@@H](/C=N\O[C@@H]1O[C@H](COC(C)=O)[C@H](OC(C)=O)[C@H](OC(C)=O)[C@H]1OC(C)=O)OC,-32.3% [at 11.4 µM],–
N#Cc1ccc(C23CC4(C2)[C@H](CN(Cc2ccc(C(F)(F)F)cc2)[C@@H]4c2ccccc2)C3c2ccccc2)cc1 (stereo partly specified),–,inactive
N#CCC(=O)NC(=O)NCC1CC1,–,inactive
Cn1c(N)c(C(=O)COC(=O)c2cc(C(F)(F)F)nc3ccccc23)c(=O)n(Cc2ccccc2)c1=O,–,inactive

# Test system: not listed separately
# Assay: Confirmation and Secondary Assay for Modulators of Hemoglobin Beta Chain Splicing at IVS2 654 locus (AID 910);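 also: HeLa cells stably carrying EGFP split by mutant beta-globin IVS2-654 intron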
# Conditions: HeLa EGFP-654 splicing reporter, GFP fluorescence, 48 h; series mostly up to 46.1 µM
# Procedure, shortened: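 HeLa cells stably expressing EGFP interrupted by β-globin IVS2-654 intron, seeded overnight in Opti-MEM/2% FCS, then treated 2 days at 37 °C. Restored splicing read as total peak GFP intensity per well by laser scanning cytometry (488 nm excitation, 500–520 nm emission); 500 nM antisense PNA as control.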
row,Structure (SMILES),outcome
1,Nc1ncnc2c1nc(Br)n2C1OC(CO)C(O)C1O (stereo unspecified),inactive
2,COc1ccc2c(=O)ccoc2c1,inactive
3,C=CCCCCCCCCCCCC(O)CC(O)COC(C)=O (stereo unspecified) (tested in a mixture with another compound),inactive
4,COc1cc2ccc(=O)oc2c(OC)c1OC,inactive
5,NC(=O)c1ccc[n+]([C@@H]2OC(COP(=O)([O-])OP(=O)(O)OCC3OC(n4cnc5c(N)ncnc54)C(O)C3O)C(O)C2O)c1 (stereo partly specified),inactive
6,CC(=O)OC(C)(C)C1Cc2cc3ccc(=O)oc3cc2O1 (stereo unspecified),inactive

# Test system: not listed separately
# Assay: Confirmation and Secondary Assay for Modulators of Hemoglobin Beta Chain Splicing at IVS2 705 locus (AID 930);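 also: HeLa cells stably expressing the EGFP-705 splicing reporter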
# Conditions: HeLa EGFP-705 splicing reporter, GFP fluorescence, 48 h; series mostly up to 46.1 µM
# Procedure, shortened: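 Restored EGFP fluorescence after 2-day compound exposure reports splicing correction in IVS2-705 EGFP reporter HeLa cells; positive control was 500 nM splice-blocking PNA oligo. Signal measured as well total peak GFP intensity (488 nm excitation).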
row,Structure (SMILES),outcome
1,NC(=O)c1cc[n+](CC2=C(C(=O)O)N3C(=O)C(NC(=O)C(c4ccccc4)S(=O)(=O)[O-])C3SC2)cc1 (stereo unspecified),inactive
2,Nc1ncnc2c1nc(Br)n2C1OC(CO)C(O)C1O (stereo unspecified),inactive
3,COc1ccc2c(=O)ccoc2c1,inactive
4,C=CCCCCCCCCCCCC(O)CC(O)COC(C)=O (stereo unspecified) (tested in a mixture with another compound),inactive
5,COc1cc2ccc(=O)oc2c(OC)c1OC,inactive
6,CC1/C=C/C=C/C=C/C=C/C=C/C=C/C=C/C(OC2OC(C)C(O)C(N)C2O)CC2O[C@@](O)(CC(O)CC(O)C(O)CCC(O)CC(O)CC(=O)OC(C)[C@H](C)C1O)CC(O)C2C(=O)O (stereo partly specified),inactive
7,NC(=O)c1ccc[n+]([C@@H]2OC(COP(=O)([O-])OP(=O)(O)OCC3OC(n4cnc5c(N)ncnc54)C(O)C3O)C(O)C2O)c1 (stereo partly specified),inactive
8,O=C1C=CC2=C3c4cc(O)c(O)cc4C[C@]3(O)COC2=C1,inactive
9,CC(=O)OC(C)(C)C1Cc2cc3ccc(=O)oc3cc2O1 (stereo unspecified),inactive

# Source: PubChem BioAssay (NCATS)
